# From PubChem BioAssay
# A selection: hits, their analogues and other compounds. The true share with any hit is near 2.4%.
# D2 PAM-1 – positive allosteric modulators of human D2 dopamine receptor; potentiation, % at 10 µM; actives 0.34% (n = 340,000); HEK293 T-REx D2, calcium flux, EC20 dopamine potentiation;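 active = potentiation over 3 SD above the plate norm, cut at about 30% in these data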
#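 Using a no-wash calcium dye in inducible, force-coupled HEK293 Trex cells expressing D2, we tracked fluorescence each second for 180 s after compound, then for 180 s after EC20 dopamine to detect augmented signalling.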
# D2 ag-1 – activates the human D2 dopamine receptor; HEK293 T-REx D2 cells, calcium flux agonist mode; activation, % at 2 µM; actives 0.53% (n = 340,000); AID 485358;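 active = activation over 3 SD above normal in the single-dose calcium agonist read, cut at about 30% in these data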
#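 Agonism is scored from calcium flux in a force-coupled, inducible HEK293 cell line expressing D2, read kinetically for 180 s after compound addition against dopamine controls.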
# D2 antag – antagonists of human D2 dopamine receptor; actives 2% (n = 340,000); AID 485344; HEK293 TREx D2 cells, calcium flux, dopamine EC80; inhibition, % at 10 µM; in the data active = inhibition above about 30%; inactive = below that, where a call was filed
#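 Read-out: kinetic calcium fluorescence (1 cycle/s) in inducible HEK293 T-REx D2 cells after an EC80 dopamine addition that followed 180 s compound preincubation. Loss of the dopamine response indicates antagonism.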
# D2 ag-2 – activates the human D2 dopamine receptor. DiscoveRx PathHunter D2 beta-arrestin, luminescence, 90 min; 100% = 57 uM dopamine signal. AID 624465. activation, % (concentration not given with the values). actives 0.084% (n = 360,000); in the data active = activation above about 40%; inconclusive = between about 15% and that limit
#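 DiscoveRx PathHunter D2 beta-arrestin cells (2,100/well) attached overnight, then compound-stimulated 90 min at 37 C in HBSS/10 mM HEPES/0.1% Tween-20 buffer; beta-galactosidase complementation read by luminescence after 1 h at ambient temperature. Dopamine 57 uM final (EC100) as control.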
# D2 PAM-2 – human D2 receptor positive allosteric modulation. DiscoveRx D2 beta-arrestin cells, luminescence, 90 min; 100% = 57 uM dopamine signal. P14416. actives 0.23% (n = 360,000). potentiation, % (no concentration beside the values). AID 624464; in the data active = potentiation above about 50%; inconclusive = mostly about 30% to 49%
#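 PathHunter D2 cells, attached overnight at 37 deg C, received compound in DMSO plus dopamine at EC20 (50 nM final) for 90 min at 37 deg C. Beta-arrestin recruitment was read as luminescence after 1 h with detection reagent at ambient temperature.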
# D3 arrestin ag – activates human D3 dopamine receptor beta-arrestin recruitment; shares compounds with D2 ag-1; DiscoveRx D3 beta-arrestin cells, luminescence, 90 min; Potency, µM (top dose mostly 76.9 µM), hits mostly activators; actives 4% (n = 2,300); AID 720506; also: nearly all actives have a fitted effect of over 70% in size
# Target sequence (P35462 whole entry, looked up): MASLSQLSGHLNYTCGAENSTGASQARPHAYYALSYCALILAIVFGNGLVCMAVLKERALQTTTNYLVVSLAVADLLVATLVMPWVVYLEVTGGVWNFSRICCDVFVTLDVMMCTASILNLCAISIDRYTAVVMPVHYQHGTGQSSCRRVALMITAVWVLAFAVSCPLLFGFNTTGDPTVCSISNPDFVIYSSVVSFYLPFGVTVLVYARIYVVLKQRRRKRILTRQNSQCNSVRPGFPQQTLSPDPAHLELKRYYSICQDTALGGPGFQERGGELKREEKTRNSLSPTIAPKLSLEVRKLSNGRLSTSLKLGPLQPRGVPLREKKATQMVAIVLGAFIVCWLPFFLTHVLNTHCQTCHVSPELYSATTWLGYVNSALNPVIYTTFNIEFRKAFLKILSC
# D2 ag-3 – counter-screen for D3 agonists: human D2 dopamine receptor agonism; actives 5.9% (n = 2,300); shares compounds with D2 ag-1; AID 720507; DiscoveRx PathHunter D2 beta-arrestin, luminescence, 90 min; response scale: percent relative to full dopamine signal; Potency, µM (series often up to 76.9 µM), actives largely listed as activators; also: nearly all actives have a fitted effect of over 70% in size
# Hits are given with their value; n = inactive; u = inconclusive; x = not tested or not shown. Unless noted, calls follow the shape of the dose curve; as a rule, active = well fitted activation curve with a large enough effect; inconclusive = small, poorly fitted or top-dose-only effect; inactive = flat fitted curve, though single readings scatter.
SMILES,D2 PAM-1,D2 ag-1,D2 antag,D2 ag-2,D2 PAM-2,D3 arrestin ag,D2 ag-3
O=S(=O)(NCCc1csc(-c2cccnc2)n1)c1cc(F)ccc1F,n,n,39,n,n,n,n
O=C(O)/C=C/C(=O)NCCCc1ccccc1,n,n,n,n,n,n,n
COc1ccc(CCNC(=O)CSc2ccccc2)cc1OC,n,n,n,n,n,x,x
COc1cc(C2CC(=O)N(Cc3ccc(F)cc3)c3ccccc3S2)cc(OC)c1OC (stereo unspecified),n,n,x,x,x,x,x
CC1=C(c2ccc(Cl)cc2)S(=O)(=O)N=C1N1CCN(c2cccc(C)c2)C(C)C1 (stereo unspecified),n,n,x,x,x,x,x
CN(C)c1ccc(NC(=O)C(=O)NCCOc2ccccc2)cc1,n,34,n,n,n,u,n
Cc1ccc(NC(=O)Nc2nnc(N3CCCC3)s2)cc1C,n,n,x,x,x,x,x
Cc1ccc(S(=O)(=O)N2CCC(C(=O)OCC(=O)NCc3cccc(Cl)c3)CC2)cc1C,x,x,x,n,n,x,x
CCn1cc(C(=O)NCCc2ccc(Cl)cc2)c(=O)c2cc(S(=O)(=O)N(C)C)ccc21,n,n,n,n,n,x,x
COc1cc(C(CCN2CCN(c3ccccc3)CC2)c2c(OC)cc(OC)c3c(C)cc(=O)oc23)cc(OC)c1OC (stereo unspecified),n,n,n,n,n,n,n
COc1ccccc1N1CCN(c2ccc(=O)n(CC(=O)O)n2)CC1,n,n,x,x,x,x,x
O=C(CCCn1c(=O)[nH]c2ccccc2c1=O)NC1CCCCCC1,n,n,n,n,n,x,x
CC(=O)Nc1ccc(OCC(O)CN2CCN(c3ccc(Cl)cc3)CC2)cc1 (stereo unspecified),n,n,40,n,n,n,n
O=C(c1cccs1)N1CCN(Cc2ccccn2)CC1,n,78,52,n,n,u,u
CCN(CC)CCCNC(=O)c1ccc2c(c1)N(Cc1c(F)cccc1Cl)C(=O)c1ccccc1S2,n,n,x,x,x,x,x
CC(=O)Nc1ccc(S(=O)(=O)NC2(C(F)(F)F)C(=O)Nc3c2c(=O)[nH]c(=O)n3-c2cccc(Cl)c2)cc1 (stereo unspecified),n,n,x,x,x,x,x
CCCN(CCC)CCCNS(=O)(=O)c1cc(Br)cc2c1N(C(C)=O)CC2,n,58.9,n,n,n,n,n
CCN(CC)C(=O)c1ccc2c(c1)N(Cc1ccc(C(F)(F)F)cc1)C(=O)c1ccccc1S2,n,n,x,x,x,x,x
CCC(=O)N1C(Cc2ccccc2)COC1(C)C (stereo unspecified),n,41,n,n,n,n,n
C=CCn1c(SCC(=O)NCC(c2ccccc2)N(C)C)nnc1C1CCCCC1 (stereo unspecified),n,n,n,n,n,n,n
Cc1ccc(N2CC(NC(=O)Cc3ccc(F)cc3)CC2=O)cc1C (stereo unspecified),n,n,x,x,x,x,x
C=CCN=c1scc(-c2ccco2)n1/N=C/c1ccc(O)c(O)c1O,n,74,88,90,101,40µM,35µM
Nc1nc(CN2CCN(c3ccccc3F)CC2)nc(Nc2ccc3c(c2)OCCO3)n1,n,72.1,54.0,u,n,n,u
O=c1/c(=C\c2cc([N+](=O)[O-])cc([N+](=O)[O-])c2O)sc2nc3ccccc3n12,n,n,31,n,n,n,n
CCN1CCc2c(sc(NC(=O)c3ccc(C(=O)c4ccccc4)cc3)c2C(N)=O)C1,n,74,n,n,n,n,n
SMILES,D2 PAM-1,D2 ag-1,D2 antag,D2 ag-2,D2 PAM-2,D3 arrestin ag,D2 ag-3
O=C(CN1CCN(c2ncccn2)CC1)NCc1ccc2c(c1)OCO2,n,55.5,37.1,u,n,n,n
CNc1nc(N)c([N+](=O)[O-])c(Nc2cccc(F)c2)n1,n,n,n,n,n,n,n
CN(CCNC(=O)c1ccc(CS(=O)(=O)c2ccc(Br)cc2)o1)CCc1ccccc1,n,53,n,n,n,n,n
COc1ccc(CCNC(=O)CSc2cn(Cc3cccc(C)c3)c3ccccc23)cc1OC,n,58,n,n,n,n,n
O=C(NCc1cccc(C(F)(F)F)c1)C1CCCN(c2ncccn2)C1 (stereo unspecified),n,67,n,n,n,n,n
CCCN(CCC)CCCNC(=O)c1cc2c(=O)oc3ccc(C)cc3c2s1,n,n,x,x,x,x,x
CC(NC(=O)[C@H](C)NC(=O)c1ccco1)c1ccc(S(N)(=O)=O)cc1 (stereo partly specified),n,n,n,n,n,x,x
CC(=O)c1ccc(NC(=O)CN2CCN(CC(=O)Nc3ccc(C(C)=O)cc3)CC2)cc1,n,n,n,n,n,x,x
CCOc1ccc(C2C(C(=O)Nc3ccc(C)cc3C)=C(C)Nc3c(C(=O)Nc4ccc(C)cc4)cnn32)cc1OC (stereo unspecified),n,n,x,x,x,x,x
OC(CN1CCCCC1)Cn1c2ccccc2c2cc(Br)ccc21 (stereo unspecified),n,39.2,79.6,n,n,n,n
CC1CCN(S(=O)(=O)c2ccc(NC(=O)CN3CCN(c4ccccc4)CC3)cc2)CC1,n,45,59,u,n,2.2µM,u
Cn1c(=O)n(C)c2cc(N3CCOCC3)c(NC(=O)c3ccc(C(C)(C)C)cc3)cc21,n,n,x,x,x,x,x
CN(C)c1ncc(CN2CCC(CO)(CCCc3ccccc3)CC2)s1,n,68,62,n,n,n,u
COc1cc(CCCN[C@H](CN)Cc2ccccc2)cc(OC)c1OC,n,n,n,n,n,x,x
O=C(NCc1ccco1)c1sc(=S)n2c1[nH]c(=O)c1ccccc12,n,n,n,n,n,n,n
O=C(CC1N=C2c3ccccc3N=C(SCc3ccccc3F)N2C1=O)NCc1ccc2c(c1)OCO2 (stereo unspecified),x,n,x,x,x,x,x
CC1CCC(=NNC(=O)Cc2cccn2C)CC1 (stereo unspecified),n,n,n,n,n,x,x
COc1ccc(OC)c(CN2CCN(C(=O)c3ccco3)CC2)c1,n,83,83,u,n,n,n
CCOC(=O)CNC(=O)CSc1nnc(-c2ccco2)n1Cc1ccco1,n,n,n,n,n,x,x
O=c1c2ccccc2nc(-c2ccc(Cl)cc2)n1CCCOc1ccccc1F,n,n,x,x,x,x,x
Cc1ccc(C(=O)NCCc2ccc(S(N)(=O)=O)cc2)cc1[N+](=O)[O-],n,n,n,n,n,n,n
c1ccc(Cc2noc(CN3CCN(CCOc4ccccc4)CC3)n2)cc1,n,63,55,n,n,u,n
CCOc1ccc(CC(=NCCc2ccccc2)C2=C(O)CC(C)(C)CC2=O)cc1OCC,n,47,n,n,n,n,n
CCCn1c2ccccc2c2nnc(SCC(=O)OC)nc21,n,n,n,n,n,x,x
Cc1ccc(-c2nn(-c3ccc(F)cc3F)c3c2cnc2ccc(F)cc23)cc1,n,n,x,x,x,x,x
